Shown is part of a subset that was picked to be rich in hits.
Candida biofilm: kills Candida albicans biofilms. C. albicans biofilm + clotrimazole, Alamar Blue. inhibition, % at 6 µM. 0.14% of 85,000 active;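 active = inhibition above 20%; inactive = inhibition below 20%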;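 also: preformed 24 hr biofilms exposed to compound for 48 hr; 0% = biofilm without compound and 100% = blank killed by clotrimazole plus chlorhexidine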
TNAP act mid DEA: activators of human TNAP at intermediate phosphate acceptor; AID 813; P05186; activation factor at 20 µM; 64,000 tested, under 10 active; purified TNAP, CDP-star luminescence, 100 mM DEA, 30 min; hits give high values; scale: 0 levamisole-inhibited, 1 vehicle-only enzyme;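 active = activation factor of at least 2 at 20 µM, relative to controls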
PLAP activator: activators of human placental alkaline phosphatase | P05187 | purified PLAP enzyme, luminescent substrate read-out; hits give high values | activation fold at 20 µM | 1.2% of 96,000 active | AID 696; in the data active = activation fold above about 2
D1 allo mod: allosterically modulates the human D1 dopamine receptor; 5.9% of 58,000 active; HEK293 D1, CRE-luciferase, dopamine EC30 potentiation; actives deviate in either direction; P21728; AID 641; B-score at 10 µM;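 active = luminescence count or its row- and column-corrected plate score outside the 99.7% band of the plate's sample wells, on either side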
hDAT+cocaine: human DAT dopamine uptake with cocaine, either direction. Q01959. LLC-PK1 hDAT cells, [14C]-dopamine uptake with cocaine IC80; actives deviate in either direction. B-score at 10 µM. 1.3% of 110,000 active. AID 449768;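 active = Z score or B-score, a plate-position-corrected score, falls beyond the plate's 99.7% confidence bounds, in either direction; inactive = both scores lie inside the 99.7% bounds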;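 also: scored against the spread of the other compound wells on the same plate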
HePTP inhibitor: blocks human HePTP tyrosine phosphatase; P35236; AID 521; 0.64% of 110,000 active; recombinant HePTP phosphatase activity, OD absorbance; inhibition, % at 20 µM; in the data active = inhibition above about 50%;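 also: plate controls were vehicle for no effect and reference inhibitor for full effect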
Target sequence (P35236 whole entry, looked up): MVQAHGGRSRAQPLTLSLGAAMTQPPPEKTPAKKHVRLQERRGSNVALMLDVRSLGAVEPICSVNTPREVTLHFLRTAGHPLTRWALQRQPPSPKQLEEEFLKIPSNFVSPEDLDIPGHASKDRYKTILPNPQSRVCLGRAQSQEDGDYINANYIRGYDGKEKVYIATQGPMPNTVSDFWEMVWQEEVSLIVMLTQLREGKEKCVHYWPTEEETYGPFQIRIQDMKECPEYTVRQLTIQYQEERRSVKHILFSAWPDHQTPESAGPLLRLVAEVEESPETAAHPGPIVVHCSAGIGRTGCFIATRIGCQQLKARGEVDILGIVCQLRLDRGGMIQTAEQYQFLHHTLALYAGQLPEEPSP
* marks the source's active call; other numbers are inactive results; . = not tested or not shown.

SMILES	Candida biofilm	TNAP act mid DEA	PLAP activator	D1 allo mod	hDAT+cocaine	HePTP inhibitor
CC(Oc1ccc(Cl)cc1Cl)C(=O)Nc1ccccn1 (stereo not drawn)	.	.	.	.	.	6
COc1ccc(/C=N/n2c(=S)n(C)c3ccccc32)cc1OC	50*	.	1.4	.	1.2	.
CCc1nc(SCc2ccc(OC)cc2)n[nH]1	.	.	.	.	.	-5
CCOC(=O)c1c(-c2ccc(OC)cc2)csc1NC(=O)c1cccc([N+](=O)[O-])c1	.	.	.	.	.	-2
CCCC(=O)Nc1ccc(C(=O)NNC(=S)NC(=O)c2cccs2)cc1	.	.	2.4*	.	-0.16	.
Cc1ccc2ccc(S(=O)(=O)N3CCN(C)CC3)cc2c1	.	.	.	.	.	11
COc1ccc(CNc2cc([N+](=O)[O-])ccc2OC)c(OC)c1	.	.	.	.	.	-14
CN1C(=O)NC(=O)/C(=C/c2ccc(-c3ccc([N+](=O)[O-])cc3Cl)o2)C1=O	.	.	.	.	.	6
NC(=O)NC(c1ccccc1)c1cccnc1 (stereo not drawn)	.	.	.	.	.	-3
COC(=O)c1ccc(NC(=O)Cn2nc(SC)n(N)c2=S)cc1	27*	0.9	0.9	0.04	-0.019	1
O=C(NCC(=O)c1ccccc1)SCc1ccccn1	.	.	.	.	.	-9
COc1ccc(C(=O)OCC(=O)NCc2ccco2)cc1OC	5	0.9	1.1	1.1	0.43	23
O=C(/C=C/c1ccc(Cl)cc1)Nc1cccnc1	.	.	.	.	.	10
COc1ccc(/C=N/OCC(=O)N2CC3(C)CC2CC(C)(C)C3)cc1 (stereo not drawn)	.	.	1.1	.	3.7*	.
CC1CCCC(C)N1C(=O)Cn1cc(/C=C2/C(=O)Nc3ccccc32)c2ccccc21 (stereo not drawn)	-1	.	1	.	1.8	.
Cc1ccc(-c2nnc(N3CCN(C(=O)c4ccco4)CC3)c3ccccc23)cc1	2	0.9	1.6	-1.8	2.9*	6
CN(C)c1ccc(C(=O)OCc2ccccc2)cc1	43*	.	1	.	0.57	.
O=C1OCCC1Sc1nnc(-c2ccc3c(c2)OCO3)n1-c1ccccc1 (stereo not drawn)	-1	1	1.1	-3.8*	0.53	7
CCSc1nnc(-c2sc3nnc(-c4ccccc4)c(-c4ccccc4)c3c2N)o1	.	.	1.1	.	1.6*	.
COc1ccc(NC(=O)CN(c2cc(C)cc(C)c2)S(=O)(=O)c2ccccc2)c(OC)c1	.	.	.	.	.	4
COC(=O)CCC(=O)Nc1cc(Cl)ccc1Cl	.	.	.	.	.	1
O=C(Nc1ccc2oc(-c3ccccc3F)nc2c1)c1cccc([N+](=O)[O-])c1	.	.	.	.	.	99*
Cn1c(=O)c2cc(S(=O)(=O)NCCC(=O)NC3CCCCCCC3)ccc2n(C)c1=O	3	0.9	1.1	-3.6*	-0.095	14
CCCNC(=O)c1cccc(Cn2nc(C)c(Br)c2C)c1	3	1	1.8	-1.7*	0.57	5
O=C(O)c1ccc(/C=N/c2ncn[nH]2)cc1	.	.	.	.	.	100*
SMILES	Candida biofilm	TNAP act mid DEA	PLAP activator	D1 allo mod	hDAT+cocaine	HePTP inhibitor
N#CC1=C(N)C(C#N)(C#N)C(c2cccnc2)C2CN(C(=O)OCc3ccccc3)CC=C12 (stereo not drawn)	5	.	.	.	3.9*	.
COc1cccc(C2CC(c3ccccc3)Nc3nc(N)nn32)c1 (stereo not drawn)	-8	1	.	5.3*	0.47	-4
NC(=O)c1cccc(N=Cc2ccc(C=Nc3cccc(C(N)=O)c3)cc2)c1	.	.	.	.	.	2
COc1ccc(CCNC(=O)CSc2ccc(-c3ccccc3)nn2)cc1OC	.	.	0.9	.	2*	.
COc1ccc(-c2csc(NC(=O)/C=C/c3ccc(OC)c(S(=O)(=O)N4CCCCC4)c3)n2)cc1	.	.	.	.	.	-2
Cc1cccc(NC(=O)c2cnccn2)c1	.	.	.	.	.	60*
Cc1ccccc1NC(=O)c1cnc2ccccn2c1=O	.	1	1	-5.8*	0.26	3
CCOc1cccc(C=Nc2cc(C)cc(C)c2O)c1O	2	0.8	1.6	-3.8*	0.59	9
Cc1cccc(NC(=O)c2ccc(C3SCC(=O)N3CCc3ccccc3)cc2)c1C (stereo not drawn)	.	.	1.9	.	2.7*	.
Cc1ccccc1OCCSc1ncnc2nc[nH]c12	.	.	.	.	.	10
COc1ccc(OC)c(N/C=C2/CCCCC2=O)c1	8	0.9	1.3	1.9	0.82	5

Screening data from PubChem.
